# Bioassay records from PubChem BioAssay.
# DT40 TDP1 no CPT = qHTS for Inhibitors of human tyrosyl-DNA phosphodiesterase 1 (TDP1): qHTS in cells in absence of CPT. actives 15% (n = 420,000). DT40 Tdp1-/- hTDP1 cells, no CPT, ATP luminescence, 48 h. Potency, µM (titrated, usually from 46.2 µM), actives largely listed as inhibitors; further: nearly all actives have a fitted effect of over 55% in size
#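 No-CPT arm: Tdp1-/-;hTDP1 DT40 cells (400/well) plus compounds, incubated ≥48 hr at 37 °C. Readout CellTiter-Glo luminescence.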
# DT40 TDP1 CPT = growth inhibition of DT40 Tdp1-/-;hTDP1 cells with camptothecin (screen for TDP1 inhibitors); chicken DT40 Tdp1-/-;hTDP1 cells + 20 nM CPT, ATP luminescence, 48 h; Potency, µM (series often up to 46.2 µM), usual class: inhibitors; actives 12% (n = 420,000); AID 686979; further: nearly all actives have a fitted effect of over 55% in size
#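 Chicken DT40 Tdp1-/- cells complemented with human TDP1, 400 cells/well, exposed to compounds plus 20 nM camptothecin for at least 48 h at 37 C; viability read as ATP content by CellTiter-Glo luminescence.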
# TGFb SMAD3 inh = inhibitors of TGF-b signaling | HepG2 CAGA-GFP TGF-b/SMAD3 reporter, GFP fluorescence, 18 h; TGF-beta stimulated, 500 pg/mL final | Potency, µM (top dose mostly 46.1 µM), hits mostly inhibitors | actives 1.2% (n = 410,000) | AID 588855; further: nearly all actives have a fitted effect of over 65% in size
#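 First, reporter cells (HEPG2 CAGA-GFP) rested 2 h at 37 degrees C. Next, compounds were pinned in and TGF-beta added to 500 pg/mL final. After 18 h, GFP was imaged per cell and summed per well.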
# HT1080 IDH1KD tx = toxicity to HT-1080 IDH1 knockdown cells (counter line). HT-1080 IDH1 knockdown viability, ATP luminescence, 48 h. Potency, µM (highest dose often 46.1 µM), most hits filed as cytotoxic. actives 2% (n = 360,000)
#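 Viability of IDH1-knockdown HT-1080 fibrosarcoma cells was assessed by CellTiter-Glo after 48 h at 37 °C with titrated compound; concentration-effect curves were classified by fit quality and response size.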
# HepG2 viability = counter-screen for TGF-b inhibitors: cytotoxicity in HepG2 cells. HepG2 CAGA-GFP viability, ATP luminescence, 18 h. Potency, µM (titrated, usually from 46.1 µM), actives largely listed as cytotoxic. actives 0.76% (n = 410,000). AID 588856
#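 CellTiter-Glo luminescence gave cytotoxicity after 18 hours at 37 degrees C. The cells were HepG2 CAGA-GFP in 1% FBS DMEM, stimulated with 500 pg/mL TGF-beta after compound addition. %Activity was normalised to no-cell wells (complete cell-killing) and DMSO (no toxicity), and curves were fitted and classified.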
# HT1080-NT tox = kills 2HG-producing HT-1080-NT fibrosarcoma cells | HT-1080-NT fibrosarcoma viability, CellTiter-Glo ATP luminescence, 48 h | Potency, µM (doses to about 46.1 µM), hits mostly cytotoxic | actives 1.6% (n = 360,000) | AID 686970;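 further: NT is the 2HG producing partner of a matched IDH1 knockdown line; nearly all actives have a fitted effect of over 55% in size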
#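 Fibrosarcoma NT cells, 750 per well in 5% FBS RPMI, were exposed to compound for 48 hours. Viability: CellTiter-Glo luminescence.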
# A number is an active result; - = inactive; ? = inconclusive; . = no result given; [ ] = remark or other dose. A selection: hits, their analogues and other compounds. The true share with any hit is near 17%. The call rests on the fitted dose curve; in most records, active means well fitted curve in the direction sought with a large enough effect; inconclusive means small, poorly fitted or top-dose-only effect, or another doubt; inactive means no such curve, though single readings can be large; an effect the other way counts as inactive or inconclusive.
SMILES,DT40 TDP1 no CPT,DT40 TDP1 CPT,TGFb SMAD3 inh,HT1080 IDH1KD tx,HepG2 viability,HT1080-NT tox
COc1ccc(NC(=O)C2Cc3c(-c4ccccc4Oc4ccccc4)ccnc3O2)cn1 (stereo not drawn),15µM,15µM,?,-,-,-
CCN1CCN(Cc2c(O)ccc3c2O/C(=C\c2ccccc2)C3=O)CC1,-,-,-,-,-,-
CC(NC(=O)c1cc(S(=O)(=O)N(C)C)ccc1Cl)C1CC2CCC1C2 (stereo not drawn),9.2µM,16µM,-,-,-,-
CCN(CC)c1ccc2c(c1)OC(N)=C(C#N)C2c1cccnc1 (stereo not drawn),0.0366µM,0.0206µM,-,0.231µM,-,?
COc1cc(Cl)c(C)cc1NC(=O)CC(c1ccc(F)cc1)N1Cc2ccccc2C1=O (stereo not drawn),18.4µM,23.1µM,-,.,-,.
Cc1ccc(S(=O)(=O)N2C[C@H]3C(=O)C[C@@H](c4ccccc4F)N(S(=O)(=O)c4ccc(C)cc4)[C@H]3C[C@H]2c2ccccc2)cc1,?,?,-,-,-,-
COc1ccc(CCN(C(=O)C(F)(F)F)C(C(=O)NC2CCCC2)c2cccs2)cc1 (stereo not drawn),6.51µM,6.51µM,?,?,-,8.91µM
Cc1ccc(N(Cc2cc3ccc(C)cc3[nH]c2=O)C(=O)c2ccco2)c(C)c1,23µM,?,-,-,-,-
COc1ccc(OC)c(/C=C/C(=O)OCC(=O)NCc2cccs2)c1,-,-,-,-,-,-
O=C(CN1C(=O)NC2(CCCC2)C1=O)OCCOc1ccc(Br)cc1,18µM,15µM,-,-,-,-
Cc1ccc(CNC(=O)c2sc3nc(C)cc(C)c3c2-n2cccc2)cc1,?,-,-,.,-,.
Cc1ccc(-c2nnn(CC(=O)N(Cc3cccs3)C(C(=O)NC3CCCCC3)c3ccco3)n2)o1 (stereo not drawn),23µM,26µM,-,-,-,-
O=C1C=C(c2ccccc2)C[C@@H](c2ccc3c(c2)OCO3)C1,-,-,-,-,-,-
Cc1cccc(CCn2c(=O)c3ccccc3n(Cc3ccccc3C)c2=O)c1,16µM,15µM,-,.,-,.
COc1ccc(C(=O)N2CCN(S(=O)(=O)c3ccc(Br)cc3)CC2)cc1,?,18µM,-,-,-,-
CCN(CC)S(=O)(=O)c1ccc2c(c1)c(=O)c(C(=O)N1CCN(c3ccccc3OC)CC1)cn2C,?,-,-,.,-,.
Cc1cccc(C(=O)Nc2c(-c3ccccc3)nc3cc(C)ccn23)c1,20.6µM,?,-,.,-,.
CN(CC(=O)NCCC1=CCCCC1)S(=O)(=O)c1ccc2c(c1)c(=O)n(C)c(=O)n2C,?,8.2µM,-,-,-,-
O=C(NCCc1ccccc1)c1ccc(Cn2c(SCc3ccc(F)cc3)nc3cccnc32)cc1,-,?,-,.,-,.
CC(=O)c1ccc(NC(=O)C(C)Sc2n[nH]c(-c3cccnc3)n2)cc1 (stereo not drawn),-,-,-,-,-,-
Cc1[nH]n(-c2ccccc2)c(=O)c1/C=N/N1C(=O)c2cccc3cccc(c23)C1=O,16µM,?,?,?,-,?
CC1(C)C(=O)N(c2ccccc2Cl)C(=O)c2ccccc21,?,-,-,-,-,-
Cc1ccc(/C=N/NC(=O)c2cccc3ccccc23)o1,8.2µM,13µM,-,?,-,?
CC1CN(C(=O)CCC(=O)N2CCOCC2)c2ccccc2O1 (stereo not drawn),-,-,-,-,-,-
CCOC(=O)c1c(-c2ccccc2)csc1NC(=O)CSc1nnc(C)s1,?,23µM,?,-,-,-
SMILES,DT40 TDP1 no CPT,DT40 TDP1 CPT,TGFb SMAD3 inh,HT1080 IDH1KD tx,HepG2 viability,HT1080-NT tox
COc1ccc(-c2cc(-c3ccc(Cl)cc3)c(C#N)c(SCC(=O)O)n2)cc1,?,?,?,-,-,-
C=C(Br)Cn1c(CC)nc2ccccc21,?,-,-,-,-,-
CC(=O)Nc1ccc(N(C(=O)c2ccco2)C(C(=O)NC2CCCCC2)c2ccccc2)cc1 (stereo not drawn),?,-,-,-,-,-
CN(C)c1cc[n+](CC(=O)c2ccc(OC(F)F)cc2)cc1,8.2µM,18µM,-,-,-,?
CC(=O)Nc1ccc(S(=O)(=O)NC2(C(F)(F)F)C(=O)Nc3c2c(=O)[nH]c(=O)n3-c2ccc(C)c(C)c2)cc1 (stereo not drawn),-,-,-,.,-,.
COc1ccc(Cn2c(CNS(=O)(=O)c3ccc(Cl)s3)nc3cccnc32)cc1,16.4µM,?,?,.,-,.
C=CCCC(=O)N1C[C@H]2CON(C)[C@H]2C[C@H]1c1ccc(-n2ccnc2)cc1,-,-,-,-,-,-
CC(Cn1cncn1)C(=O)N1CCN(S(=O)(=O)c2ccc(Cl)cc2)CC1 (stereo not drawn),-,-,-,-,-,-
CCn1c(=O)c2sccc2n2c(CCCC(=O)N3CCN(c4ccc(F)cc4)CC3)nnc12,18µM,15µM,?,.,-,.
CN(C(=O)CC(=O)Nc1ccc(Cl)c(Cl)c1)c1ccccc1,-,-,-,-,-,-
O=C(Cn1nc(CNc2ccc(Cl)cc2)[n+]2c1CCCCC2)c1ccc(Br)cc1,?,23.1µM,-,-,-,-
Cc1noc2ncnc(N3CCCC3)c12,-,-,-,-,-,-
CCn1nc(C)cc1C(=O)NCC1Cc2cccc(-c3cccnc3)c2O1 (stereo not drawn),?,-[9.04 µM],.,.,.,.
COc1cccc(C(=O)N2c3nc(-c4ccco4)nn3C3(CCCCC3)[C@@H]3CCCC[C@@H]32)c1,16µM,?,-,.,-,.
CCCN1CCc2c(sc3nc(SCC)n(-c4ccccc4)c(=O)c23)C1,14.6µM,?,-,-,-,-
COC(=O)c1ccccc1NC(=O)C1CCCN(c2ncnc3onc(C)c23)C1 (stereo not drawn),?,?,-,.,-,.
COc1ccc(-c2cc3ccccc3n2CC(O)CN2CCC(C)CC2)cc1 (stereo not drawn),23µM,?,-,-,-,-
O=C(CSc1ccc(Cl)cc1)N1CCN(c2ccc([N+](=O)[O-])cc2Cl)CC1,18.4µM,?,-,-,-,-
COc1cc2c(-c3cccc(Cl)c3)nc3c(c(C)nn3-c3ccccc3)c2cc1OC,-,-,-,.,-,.
CCN(CC)S(=O)(=O)c1cc(NC(=O)COC(=O)Cn2cnc3ccccc32)ccc1C,-,-,-,-,-,-
Cc1ccc(OCC(=O)c2cc(C)n(Cc3cccs3)c2C)c([N+](=O)[O-])n1,5.8µM,6.5µM,-,?,-,?
